High-throughput results from PubChem BioAssay.
A selection: hits, their analogues and other compounds. The true share with any hit is near 19%.
VP16 counter: inhibits Gal4-VP16 luciferase reporter, ROR gamma counter-screen. Drosophila S2 Gal4-VP16 UAS-luciferase, luminescence, 20 h. Potency, µM (doses to about 53.6 µM), for the others: at the top dose activity, negative = inhibition, hits mostly inhibitors. hit rate 3.5% among 310,000. AID 2546;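 note: Gal4-VP16 expression switched on by copper sulfate through the metallothionein promoter; nearly all actives have a fitted effect of over 50% in size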
TDP1 inh: inhibitors of human tyrosyl-DNA phosphodiesterase TDP1. Q9NUW8. recombinant TDP1, AlphaScreen DNA substrate cleavage. Potency, µM (highest dose often 130 µM), for the others: at the highest dose activity change, negative = inhibition, most hits filed as inhibitors. hit rate 0.28% among 350,000; note: nearly all actives have a fitted effect of over 40% in size
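Tdp1 1 nM final; 15 min RT w/ cpd; substrate 15 nM, 5 min; beads 10 ug/ml, 10 min; AlphaScreen read. Neg ctrl: no enzyme.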
DT40 TDP1 no CPT: qHTS for Inhibitors of human tyrosyl-DNA phosphodiesterase 1 (TDP1): qHTS in cells in absence of CPT. DT40 Tdp1-/- hTDP1 cells, no CPT, ATP luminescence, 48 h. Potency, µM (doses to about 46.2 µM), for the others: top-dose activity change, negative = growth inhibition, hits mostly inhibitors. hit rate 15% among 420,000. AID 686978, 2013; note: nearly all actives have a fitted effect of over 55% in size
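Cells were dispensed at 400 per well, compounds added by pin tool, plates incubated ≥48 hr at 37 °C, then CellTiter-Glo added for 30 min at room temperature before luminescence reading. Line: DT40 Tdp1-/- complemented with hTDP1; camptothecin omitted.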
RORg inh: inhibitors of mouse ROR gamma transcriptional activity; hit rate 5.4% among 310,000; Potency, µM (doses to about 53.6 µM), inactives show at the highest dose activity change, negative = inhibition, usual class: inhibitors; Drosophila S2 Gal4-RORgamma UAS-luciferase reporter, 20 h; note: nearly all actives have a fitted effect of over 60% in size
Target sequence (P51450 whole entry, looked up, the tested form may be a part): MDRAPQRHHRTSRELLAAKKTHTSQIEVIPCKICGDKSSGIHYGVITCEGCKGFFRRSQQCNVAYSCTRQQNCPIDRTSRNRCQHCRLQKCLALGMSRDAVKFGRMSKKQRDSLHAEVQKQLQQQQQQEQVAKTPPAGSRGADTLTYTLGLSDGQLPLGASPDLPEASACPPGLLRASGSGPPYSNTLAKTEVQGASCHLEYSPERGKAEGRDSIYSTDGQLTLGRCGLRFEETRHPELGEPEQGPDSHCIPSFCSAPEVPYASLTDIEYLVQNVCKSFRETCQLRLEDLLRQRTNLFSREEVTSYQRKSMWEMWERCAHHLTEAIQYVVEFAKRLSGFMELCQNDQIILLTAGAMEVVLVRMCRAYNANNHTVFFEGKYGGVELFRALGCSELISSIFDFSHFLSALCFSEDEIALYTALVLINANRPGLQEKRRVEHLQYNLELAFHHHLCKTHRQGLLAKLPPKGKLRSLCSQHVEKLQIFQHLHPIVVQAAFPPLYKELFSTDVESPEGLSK
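ROR gamma transcriptional activity was tracked as Gal4-UAS luciferase output in stably transfected Drosophila Schneider cells, with compound added 1 hr before 700 uM copper sulfate induction and a 20 hr ambient-temperature incubation.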
DT40 TDP1 CPT: growth inhibition of DT40 Tdp1-/-;hTDP1 cells with camptothecin (screen for TDP1 inhibitors) | Potency, µM (top dose mostly 46.2 µM), for inactives: top-dose activity change, negative = growth inhibition, actives largely listed as inhibitors | chicken DT40 Tdp1-/-;hTDP1 cells + 20 nM CPT, ATP luminescence, 48 h | hit rate 12% among 420,000; note: nearly all actives have a fitted effect of over 55% in size
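Cell growth measured by CellTiter-Glo luminescence after a minimum 48 h, 37 C compound exposure with 20 nM CPT in Tdp1-knockout DT40 cells stably expressing hTDP1, seeded 400/well; qHTS titration format.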
Numbers without * were called inactive; ? = inconclusive; . = no result shown; [ ] = remark or other dose. Calls come from the whole dose curve; as a rule, active = well fitted curve in the direction sought with a large enough effect; inconclusive = small, poorly fitted or top-dose-only effect, or another doubt; inactive = no such curve, though single readings can be large; an effect the other way counts as inactive or inconclusive. % is set by controls: 0 for no effect and ±100 for the full control effect; potency is the fitted concentration of half-maximal effect.

SMILES	VP16 counter	TDP1 inh	DT40 TDP1 no CPT	RORg inh	DT40 TDP1 CPT
CCCOc1ccc(C2Nc3cccc4cccc(c34)N2)cc1	-18.4%	.	6.51µM*	-27.9%	20.6µM*
CCCn1cc(NC(=O)c2cc(-c3ccccc3)on2)cn1	1.1%	0.5%	23.1µM*	34.7%	?
CCN(c1ccccc1)S(=O)(=O)c1ccc(C(=O)NCCCn2ccnc2)cc1	0.7%	5.8%	-26.2%	11.0%	-23.3%
CN(C)c1ccc(CNC(=O)C2CCN(S(=O)(=O)c3ccc4c(c3)oc(=O)n4C)CC2)cc1	-4.2%	3.3%	?	-12.7%	?
OC[C@H]1O[C@@H](c2nc(-c3ccccc3Br)no2)[C@H](O)[C@@H]1O	.	.	6.51µM*	.	0.517µM*
Cc1ccc(S(=O)(=O)N2CCOCC2)s1	4.8%	0.8%	1.0%	4.3%	-4.3%
COc1ccc(C)cc1Nc1n[n+](-c2ccccc2)c(-c2c(OC)ccc3ccccc23)s1	.	9.5%	5.17µM*	.	5.8µM*
CCCCC1OC23CCCCC2C(C#N)(C(=N)O3)C1(C#N)C#N (stereo not given)	-6.0%	1.9%	7.31µM*	0.2%	7.31µM*
Cc1ccc(OCC(=O)Nc2ccc3c(c2)nc(CCN2CCCC2)n3C)cc1	.	.	?	.	-85.0%
CS(=O)(=O)N(Cc1ccc(Cl)cc1)c1ccc(C(=O)N2CCN(c3ccccc3)CC2)cc1	?	6.6%	?	30.9%	?
CC(=O)c1cccc(NC(=S)NC2CC2)c1	-3.9%	5.3%	-5.2%	-17.7%	-4.0%
O=C(c1ccco1)N1CCN(c2nc(C(F)(F)F)nc3c2nnn3Cc2ccccc2)CC1	-28.7%	0.0%	?	26.0%	18.4µM*
O=C(C1CCN(S(=O)(=O)c2ccc(Cl)cc2)CC1)N1CCOCC1	1.2%	5.9%	1.9%	1.7%	-2.3%
O=C(N/N=C/c1c[nH]c2ccc(Br)cc12)c1ccncc1	?	89.1µM*	?	12.6µM*	?
CC(=O)N1c2ccc(S(=O)(=O)NCC3CCC(C(=O)N(C)Cc4ccccc4)CC3)cc2CC1C (stereo not given)	-0.3%	2.6%	?	?	?
COc1ccc(N2CCN(c3oc(COc4ccccc4)nc3C#N)CC2)cc1	7.8%	4.9%	?	?	?
Cc1cc(C)c2c(CN(Cc3ccccc3)Cc3ccccc3)cc(=O)oc2c1	.	.	16.4µM*	.	23.1µM*
Cc1cc(=O)oc2cc(OCc3ccc(C(=O)N4CCN(c5ccc([N+](=O)[O-])cc5)CC4)cc3)ccc12	?	2.7%	-26.2%	23.1%	?
CCOC(=O)C1(Cc2cccc(F)c2)CCN(Cc2cnn(CC)c2)CC1	7.9%	0.0%	?	1.7%	-23.6%
COc1cccc(Cn2c(Oc3cccc(C)c3)nc3c2c(=O)n(C)c(=O)n3C)c1	-2.3%	2.2%	23.1µM*	40.0%	20.6µM*
Cc1noc(C)c1C(=O)N1CCC1(C)C(=O)NS(=O)(=O)c1ccccc1C(F)(F)F (stereo not given)	.	.	-5.1%	.	-9.6%
O=S(=O)(c1ccccc1)N1CCN(c2nc(-c3cccnc3)nc3ccccc23)CC1	.	6.9%	20.6µM*	.	?
COc1ccc(Cl)cc1N(C)c1nc(N2CCN(S(=O)(=O)c3ccc(C)cc3)CC2)c2ccccc2n1	.	.	6.31µM*	.	8.91µM*
Cc1ccc(Nc2nnc(-c3cc4c(ccc5ccccc54)oc3=O)s2)cc1	.	-3.1%[12.3 µM]	-16.5%	.	-12.8%
COCCCNCCOCCOc1ccc(Cl)cc1C(C)(C)C	-2.2%	-5.9%	10.3µM*	-15.0%	16.4µM*
SMILES	VP16 counter	TDP1 inh	DT40 TDP1 no CPT	RORg inh	DT40 TDP1 CPT
CCOC(=O)CNc1c(N2CCN(c3ccccn3)CC2)c(=O)c1=O	-4.8%	2.5%	-16.3%	-2.4%	-5.6%
Cc1cc(-c2nnc(CCC(=O)N(C)CCc3ccccc3)o2)no1	21.1%	4.8%	9.7%	4.5%	-22.0%
CN1/C(=C\C=C2/SC(=S)NC2=O)C(C)(C)c2ccccc21	?	6.2%	5.8µM*	?	8.2µM*
COc1ccc(C(=O)NC(c2ccc(OC)c(OC)c2)c2cc(Cl)c3cccnc3c2O)cc1 (stereo not given)	.	.	5.62µM*	.	5.01µM*
COc1cc(Br)c(C(=O)c2nccc3cc(OC)c(OC)cc23)cc1OC	.	6.3%	18.4µM*	.	23.1µM*
CCc1cc(C(=O)Nc2ccc(OC)nc2)sc1C	.	5.8%	-17.2%	.	3.3%
CCOC(=O)CN(C)Cc1cn[nH]c1-c1ccc2cc(OC)ccc2c1	14.7%	4.2%	13µM*	?	16.4µM*
CN(Cc1ccccc1)S(=O)(=O)c1ccc2c(c1)OCCO2	-3.1%	2.3%	-16.2%	-13.3%	-16.8%
Cc1n(Cc2ccccc2)c2ccccc2[n+]1Cc1ccccc1	?	.	0.731µM*	-20.3%[1.91 µM]	1.16µM*
CSc1nc2sc3c(c2c(=O)n1-c1ccc(C)cc1)CCCC3	.	0.4%[12.3 µM]	8.2µM*	.	?
Cc1[nH]c2ccccc2c1/C=N/NC(=O)Nc1ccccc1	?	7.7%	?	?	-16.5%
COc1ccccc1CN1CCN(Cc2nc(-c3ccccc3)no2)CC1	-16.2%	-3.0%	-0.1%	-3.8%	-10.5%
Cn1c(NCc2ccccc2F)nc2cc(-c3ccsc3)sc2c1=O	.	.	23.1µM*	.	?
COc1c(/C=N/Nc2nc(N3CCCCC3)nc(N3CCCCC3)n2)cccc1[N+](=O)[O-]	14.4%	2.9%	?	0.316µM*	?
COc1ccc(-c2c(C)nn3c(NC4CCCC4)cc(C)nc23)cc1OC	-3.7%	.	?	-43.6%	?
O=C(COC(=O)CNC(=O)C12CC3CC(CC(C3)C1)C2)NC1CCS(=O)(=O)C1 (stereo not given)	7.0%	-1.9%	6.6%	-1.6%	2.2%
COc1ccc(NC(=O)NCc2ccco2)c(OC)c1	-7.4%	2.7%	?	-6.6%	?
CCOC(=O)CSc1cccc2cccnc12	10µM*	4.9%	5.8µM*	?	5.8µM*
S=C(Nc1cccc(Cl)c1)NC1CCCCC1	10µM*	-2.0%	-28.5%	3.55µM*	-8.9%
O=C(CCNc1cccc(Cl)c1)c1ccco1	9.1%	5.2%	8.2µM*	-10.4%	7.31µM*
Cc1oc(-c2cccc(Cl)c2)nc1CN1CCC(C(=O)NCc2cccnc2)CC1	1.3%	2.0%	-25.1%	-1.9%	?
